From the supplement of paper PMC10849652
Of roughly 8,800 targets only a part is listed; those with a hit were picked by preference. About 0.5% of all pairs of compound and target were hits.

Columns and labels:
Test in all cases: log2 fold change, soluble protein after heating vs DMSO (PISA); higher = thermal stabilisation; K562 lysate, 10 uM; active = over 0.2 and 3.5 SD of the protein, either way, in both replicates (recomputed)
[1] = compound: C#Cc1cccc(Nc2ncnc3cc(OCCOC)c(OCCOC)cc23)c1 [erlotinib]
Procedure, shortened: (§1)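 K562 pellets were dounce-homogenised in PBS pH 7.4 containing 1 mM MgCl2, and the crude extract, at 1 mg/mL protein, was exposed to 10 μM compound for 30 min. Aliquots were heated for 3 min across 48°C-58°C, pooled, brought to 0.5% NP-40 at 4°C and spun at 21,000xg for 90 min, with the supernatant taken as soluble protein. TMTpro 16plex LC-MS/MS with equalised channel sums quantified that protein. Values are log-two fold changes in thermal stability relative to solvent controls, taken from duplicates.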

[2] = compound: C/C(=N\NC(=O)C1=CC(=CC=C1)S(=O)(=O)N2CCOCC2)/C3=C(C=CC(=C3)Cl)O
Procedure, shortened: as §1

[3] = compound: C1=CC(=CC=C1C2=NC3=C(N2)C=C(C=C3)C(=O)N)OC4=CC=C(C=C4)Cl
Procedure, shortened: as §1

[4] = compound: C1=CC2=C(C=CC(=C2)/C=C\3/C(=O)NC(=NCC4=CC=CS4)S3)N=C1
Procedure, shortened: as §1

[5] = compound: C1=CC2=NC=CN=C2C=C1/C=C/3\C(=O)NC(=O)S3
Procedure, shortened: as §1

[6] = compound: C1=CC=C(C=C1)C2=NC(=C(N2)C3=CC=NC=C3)C4=CC(=C(C=C4)Cl)O
Procedure, shortened: as §1

[7] = compound: C1=CC=C2C(=C1)C3=NNC4=CC=CC(=C43)C2=O
Procedure, shortened: as §1

[8] = compound: C1CCN(C1)C(=O)NC2=CC=CC(=C2)NC3=NC=C(C(=N3)NCCC4=CN=CN4)Br
Procedure, shortened: as §1

[9] = compound: C1CN(CCC1(CC2=CC=C(C=C2)Cl)N)C3=NC=NC4=C3C=CN4
Procedure, shortened: as §1

[10] = compound: C1COCCN1CCN2C3=CC=CC=C3N=C2NC(=O)C4=CC(=CC=C4)[N+](=O)[O-] [IRAK-1-4 Inhibitor I]
Procedure, shortened: as §1

[11] = compound: C=CC(=O)N1CCC[C@@H](n2nc(-c3ccc(Oc4ccccc4)cc3)c3c(N)ncnc32)C1 [ibrutinib]
Procedure, shortened: as §1

[12] = compound: CC(=O)c1cnc2ccc(-c3cc(Cl)c(O)c(Cl)c3)nc2c1N[C@H]1CC[C@H](CN(C)C)CC1
Procedure, shortened: as §1

[13] = compound: CC(C)(C)Cn1c(N)nc2ccc(-c3[nH]c(C(C)(C)C)nc3-c3ccc(F)cc3)nc21 [ralimetinib]
Procedure, shortened: as §1

[14] = compound: CC(C)(O)CC(=O)NCCn1ccc2ncnc(Nc3ccc(Oc4cccc(C(F)(F)F)c4)c(Cl)c3)c21
Procedure, shortened: as §1

[15] = compound: CC(C)C1=C2N=C(C=C(N2N=C1)NCC3=CC=CC=C3)NCCCCCCN
Procedure, shortened: as §1

[16] = compound: CC1=C(C(CC(=O)N1)C2=CC=C(C=C2)C(F)(F)F)C(=O)NC3=C(C=C4C(=C3)C=NN4)F
Procedure, shortened: as §1

[17] = compound: CC1=C(C2=C(C=C1)C(=O)C3=CC=CC=C3N2CCCN)C
Procedure, shortened: as §1

[18] = compound: CC1=C(C=C(C=C1)NC(=O)C2=CC(=CC=C2)C(C)(C)C#N)NC3=CC4=C(C=C3)N=CN(C4=O)C
Procedure, shortened: as §1

[19] = compound: CC1=C(C=C(C=C1)NC(=O)C2=CC(=CC=C2)N(C)C)NC(=O)C3=CC=C(C=C3)O
Procedure, shortened: as §1

[20] = compound: CC1=CC=C(C=C1)SC2=C3C=C(SC3=CN=C2)C(=O)N
Procedure, shortened: as §1

Measured: log2 fold change

GIT1 (UniProt Q9Y2X7)
inactive: [1] -0.003 | [2] 0.011 | [3] -0.039 | [4] 0.054 | [5] -0.014 | [6] -0.014 | [7] -0.009 | [8] 0 | [9] -0.011 | [10] 0.017 | [11] 0.075 | [12] -0.002 | [13] -0.042 | [14] 0.033 | [15] -0.004 | [16] -0.074 | [17] -0.012 | [18] 0.044 | [19] -0.007 | [20] 0.024

INTS3 (UniProt Q68E01)
inactive: [1] 0.015 | [2] 0.035 | [3] 0.021 | [4] -0.002 | [5] -0.008 | [6] -0.043 | [7] -0.005 | [8] 0.026 | [9] -0.083 | [10] 0.016 | [11] 0.044 | [12] 0.024 | [13] 0.019 | [14] -0.032 | [15] 0.032 | [16] -0.035 | [17] 0.004 | [18] 0.009 | [19] 0.025 | [20] -0.032

INPP4A (UniProt Q96PE3)
inactive: [1] 0.002 | [2] 0.007 | [3] 0.017 | [4] -0.005 | [5] -0.023 | [6] 0.099 | [7] 0.069 | [8] -0.018 | [9] -0.051 | [10] 0.066 | [11] -0.166 | [12] 0.001 | [13] 0.061 | [14] -0.013 | [15] -0.034 | [16] 0.02 | [17] -0.086 | [18] 0.022 | [19] -0.053 | [20] -0.025

HNRNPD isoform 3 (UniProt Q14103)
Sequence of UniProt Q14103 (Q14103 whole entry, looked up): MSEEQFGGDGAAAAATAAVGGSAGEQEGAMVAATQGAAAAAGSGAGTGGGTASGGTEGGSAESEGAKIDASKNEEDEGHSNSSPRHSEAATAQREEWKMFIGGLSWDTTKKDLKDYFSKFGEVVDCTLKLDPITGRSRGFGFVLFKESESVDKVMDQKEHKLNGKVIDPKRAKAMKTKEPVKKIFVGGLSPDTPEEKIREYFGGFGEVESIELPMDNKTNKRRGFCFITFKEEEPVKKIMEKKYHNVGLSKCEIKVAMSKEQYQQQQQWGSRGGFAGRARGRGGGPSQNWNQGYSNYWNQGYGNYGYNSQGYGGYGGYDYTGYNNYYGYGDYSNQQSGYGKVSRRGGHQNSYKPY
inactive: [1] -0.056 | [2] -0.133 | [3] -0.1 | [4] -0.181 | [5] -0.036 | [6] -0.11 | [7] 0.021 | [8] 0.108 | [9] -0.043 | [10] -0.057 | [11] -0.081 | [12] -0.065 | [13] -0.046 | [14] 0.104 | [15] -0.026 | [16] -0.096 | [17] -0.052 | [18] 0 | [19] 0.036 | [20] -0.007

HARS (UniProt P12081)
Sequence of UniProt P12081 (P12081 whole entry, looked up): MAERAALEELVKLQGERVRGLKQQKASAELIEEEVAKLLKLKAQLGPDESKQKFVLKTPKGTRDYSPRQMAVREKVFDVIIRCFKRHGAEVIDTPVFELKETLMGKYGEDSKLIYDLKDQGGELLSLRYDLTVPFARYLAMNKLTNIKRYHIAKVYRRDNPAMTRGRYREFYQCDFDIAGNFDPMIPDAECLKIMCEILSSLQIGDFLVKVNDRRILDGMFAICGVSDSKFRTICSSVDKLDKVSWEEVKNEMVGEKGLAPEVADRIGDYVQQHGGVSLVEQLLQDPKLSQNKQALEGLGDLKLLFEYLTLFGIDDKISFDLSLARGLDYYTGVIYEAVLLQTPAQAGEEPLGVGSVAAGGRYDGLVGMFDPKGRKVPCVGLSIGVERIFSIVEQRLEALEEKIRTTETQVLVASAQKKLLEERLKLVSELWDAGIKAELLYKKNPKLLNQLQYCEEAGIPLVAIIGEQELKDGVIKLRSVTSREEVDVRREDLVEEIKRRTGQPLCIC
inactive: [1] -0.034 | [2] 0.006 | [3] -0.002 | [4] 0.021 | [5] -0.036 | [6] -0.005 | [7] 0.019 | [8] -0.016 | [9] 0.001 | [10] -0.002 | [11] -0.049 | [12] 0.022 | [13] -0.002 | [14] 0.015 | [15] -0.039 | [16] -0.015 | [17] 0.008 | [18] 0.005 | [19] 0.008 | [20] 0.005

IFITM3 (UniProt Q01628)
Sequence of UniProt Q01628 (Q01628 whole entry, looked up): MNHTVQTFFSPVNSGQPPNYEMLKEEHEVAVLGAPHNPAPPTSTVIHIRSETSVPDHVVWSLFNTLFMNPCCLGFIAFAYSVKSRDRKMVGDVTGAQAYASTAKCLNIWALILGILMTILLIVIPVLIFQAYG
inactive: [1] -0.136 | [2] -0.11 | [3] 0.062 | [4] 0.004 | [5] -0.094 | [6] -0.122 | [7] 0.084 | [8] -0.095 | [9] -0.069 | [10] -0.026 | [11] -0.07 | [12] -0.042 | [13] 0.179 | [14] 0.078 | [15] 0.003 | [16] -0.173 | [17] -0.117 | [18] -0.133 | [19] -0.026 | [20] 0.129

HNRNPD isoform 2 (UniProt Q14103)
inactive: [1] -0.001 | [2] -0.014 | [3] -0.022 | [4] -0.027 | [5] 0.049 | [6] 0.014 | [7] -0.023 | [8] 0.012 | [9] -0.009 | [10] 0.018 | [11] 0 | [12] -0.142 | [13] -0.039 | [14] -0.01 | [15] 0.016 | [16] -0.046 | [17] 0.001 | [18] 0.034 | [19] -0.014 | [20] -0.011

IARS2 (UniProt Q9NSE4)
Sequence of UniProt Q9NSE4 (Q9NSE4 whole entry, looked up): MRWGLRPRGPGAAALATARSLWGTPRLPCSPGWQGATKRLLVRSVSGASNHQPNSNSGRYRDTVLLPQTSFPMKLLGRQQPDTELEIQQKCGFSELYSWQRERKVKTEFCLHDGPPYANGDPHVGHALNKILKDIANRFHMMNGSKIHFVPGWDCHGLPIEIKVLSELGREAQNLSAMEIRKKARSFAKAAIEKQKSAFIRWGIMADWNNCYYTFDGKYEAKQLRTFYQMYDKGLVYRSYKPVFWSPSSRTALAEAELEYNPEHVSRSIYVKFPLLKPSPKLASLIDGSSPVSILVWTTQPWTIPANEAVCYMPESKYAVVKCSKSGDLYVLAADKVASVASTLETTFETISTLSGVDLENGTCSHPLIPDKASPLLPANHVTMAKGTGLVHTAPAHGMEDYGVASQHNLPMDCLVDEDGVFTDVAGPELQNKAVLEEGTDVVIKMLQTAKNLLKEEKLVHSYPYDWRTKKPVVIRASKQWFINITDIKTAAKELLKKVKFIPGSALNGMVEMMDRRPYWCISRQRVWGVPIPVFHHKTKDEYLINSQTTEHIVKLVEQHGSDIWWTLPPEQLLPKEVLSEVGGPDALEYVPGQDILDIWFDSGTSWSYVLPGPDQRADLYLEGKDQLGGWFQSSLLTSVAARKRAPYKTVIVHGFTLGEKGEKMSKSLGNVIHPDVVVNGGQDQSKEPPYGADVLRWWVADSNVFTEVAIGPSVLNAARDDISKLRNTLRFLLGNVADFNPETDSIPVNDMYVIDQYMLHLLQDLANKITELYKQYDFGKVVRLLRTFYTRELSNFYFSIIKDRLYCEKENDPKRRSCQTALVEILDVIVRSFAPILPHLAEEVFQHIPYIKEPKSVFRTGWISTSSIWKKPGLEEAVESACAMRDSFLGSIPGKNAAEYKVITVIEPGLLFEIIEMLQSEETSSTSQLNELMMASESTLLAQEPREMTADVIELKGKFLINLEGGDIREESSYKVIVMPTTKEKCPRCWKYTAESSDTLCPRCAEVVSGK
inactive: [1] -0.025 | [2] 0.014 | [3] 0.026 | [4] 0.005 | [5] 0.013 | [6] -0.007 | [7] -0.043 | [8] -0.01 | [9] 0.054 | [10] 0.016 | [11] -0.006 | [12] -0.008 | [13] -0.005 | [14] 0.007 | [15] -0.025 | [16] -0.031 | [17] 0.016 | [18] 0.005 | [19] 0.013 | [20] -0.031

GMIP (UniProt Q9P107)
inactive: [1] 0.014 | [2] 0.019 | [3] -0.02 | [4] -0.029 | [5] 0.009 | [6] 0.068 | [7] 0.03 | [8] -0.063 | [9] 0.019 | [10] 0.025 | [11] 0.182 | [12] 0.027 | [13] 0.023 | [14] -0.11 | [15] -0.017 | [16] 0.029 | [17] 0.03 | [18] 0.019 | [19] -0.068 | [20] 0.045

GUSB (UniProt P08236)
Sequence of UniProt P08236 (P08236 whole entry, looked up): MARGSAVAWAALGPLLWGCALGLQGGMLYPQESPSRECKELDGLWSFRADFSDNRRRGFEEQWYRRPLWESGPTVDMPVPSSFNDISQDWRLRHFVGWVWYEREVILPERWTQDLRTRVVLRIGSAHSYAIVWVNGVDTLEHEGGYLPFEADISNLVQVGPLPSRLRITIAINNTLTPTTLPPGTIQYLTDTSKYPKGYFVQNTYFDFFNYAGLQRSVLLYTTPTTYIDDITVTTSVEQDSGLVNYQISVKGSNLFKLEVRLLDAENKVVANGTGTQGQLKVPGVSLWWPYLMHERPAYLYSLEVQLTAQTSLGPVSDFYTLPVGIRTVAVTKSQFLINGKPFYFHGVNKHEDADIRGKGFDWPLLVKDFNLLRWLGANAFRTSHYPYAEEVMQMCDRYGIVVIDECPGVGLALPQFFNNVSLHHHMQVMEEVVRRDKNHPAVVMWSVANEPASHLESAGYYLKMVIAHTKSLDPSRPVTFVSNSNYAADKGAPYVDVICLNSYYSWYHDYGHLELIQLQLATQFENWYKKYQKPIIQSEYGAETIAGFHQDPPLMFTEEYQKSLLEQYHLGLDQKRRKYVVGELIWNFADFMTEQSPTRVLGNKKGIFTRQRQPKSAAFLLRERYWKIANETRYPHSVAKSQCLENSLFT
inactive: [1] -0.053 | [2] -0.043 | [3] 0.135 | [4] -0.072 | [5] -0.041 | [6] -0.058 | [7] -0.072 | [8] -0.003 | [9] 0.055 | [10] 0.066 | [11] 0.06 | [12] -0.099 | [13] 0.056 | [14] -0.097 | [15] 0.099 | [16] -0.075 | [17] 0.069 | [18] 0.044 | [19] -0.029 | [20] -0.088

HSD17B10 (UniProt Q99714)
Sequence of UniProt Q99714 (Q99714 whole entry, looked up): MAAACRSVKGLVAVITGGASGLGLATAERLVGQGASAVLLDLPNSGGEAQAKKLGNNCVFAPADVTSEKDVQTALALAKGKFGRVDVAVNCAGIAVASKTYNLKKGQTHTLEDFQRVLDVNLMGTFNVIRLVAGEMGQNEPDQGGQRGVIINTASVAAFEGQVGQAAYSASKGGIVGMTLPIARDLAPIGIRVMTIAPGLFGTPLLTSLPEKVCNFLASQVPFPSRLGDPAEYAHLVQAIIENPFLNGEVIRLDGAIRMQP
inactive: [1] 0.018 | [2] -0.044 | [3] 0.035 | [4] -0.023 | [5] 0.01 | [6] 0.016 | [7] -0.054 | [8] -0.03 | [9] 0.054 | [10] 0.012 | [11] -0.012 | [12] -0.018 | [13] 0.004 | [14] -0.003 | [15] 0 | [16] -0.026 | [17] -0.031 | [18] -0.018 | [19] -0.007 | [20] -0.025

HIST2H2AA3 (UniProt Q6FI13)
inactive: [1] -0.012 | [2] -0.956 | [3] 0.002 | [4] -0.054 | [5] -0.05 | [6] 0.126 | [7] 0.012 | [8] 0.083 | [9] 0.019 | [10] -0.055 | [11] -0.011 | [12] -0.014 | [13] -0.112 | [14] 0.065 | [15] 0 | [16] -0.012 | [17] 0.028 | [18] -0.046 | [19] 0.032 | [20] 0.045

GTPBP2 (UniProt Q9BX10)
Sequence of UniProt Q9BX10 (Q9BX10 whole entry, looked up): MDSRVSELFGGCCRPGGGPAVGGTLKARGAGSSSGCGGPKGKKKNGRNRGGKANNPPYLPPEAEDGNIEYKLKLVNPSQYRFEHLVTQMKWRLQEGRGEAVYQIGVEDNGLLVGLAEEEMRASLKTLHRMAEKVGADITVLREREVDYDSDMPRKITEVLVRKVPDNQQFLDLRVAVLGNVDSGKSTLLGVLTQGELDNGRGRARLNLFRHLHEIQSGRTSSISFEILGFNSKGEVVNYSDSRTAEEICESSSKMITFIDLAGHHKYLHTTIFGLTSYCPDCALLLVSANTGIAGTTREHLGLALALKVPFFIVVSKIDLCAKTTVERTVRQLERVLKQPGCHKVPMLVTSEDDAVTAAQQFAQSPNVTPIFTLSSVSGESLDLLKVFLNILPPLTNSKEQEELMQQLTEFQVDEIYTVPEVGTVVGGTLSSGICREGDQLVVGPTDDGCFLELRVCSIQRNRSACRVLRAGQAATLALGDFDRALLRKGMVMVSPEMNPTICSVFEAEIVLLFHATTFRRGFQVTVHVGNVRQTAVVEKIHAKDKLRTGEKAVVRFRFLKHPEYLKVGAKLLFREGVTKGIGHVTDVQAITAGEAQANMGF
inactive: [1] -0.008 | [2] -0.051 | [3] -0.05 | [4] -0.002 | [5] -0.011 | [6] 0.02 | [7] -0.032 | [8] -0.058 | [9] -0.017 | [10] 0.023 | [11] 0.008 | [12] -0.123 | [13] 0.042 | [14] -0.035 | [15] 0 | [16] 0.004 | [17] -0.018 | [18] 0 | [19] 0.047 | [20] -0.032

HELQ (UniProt Q8TDG4)
inactive: [1] -0.029 | [2] -0.023 | [3] 0.044 | [4] 0.07 | [5] 0.019 | [6] 0.004 | [7] 0.077 | [8] 0.056 | [9] 0.064 | [10] -0.033 | [11] 0.054 | [12] 0.072 | [13] -0.007 | [14] -0.017 | [15] -0.012 | [16] 0.203 | [17] 0.003 | [18] -0.036 | [19] 0.046 | [20] -0.002

HDHD5 (UniProt Q9BXW7)
Sequence of UniProt Q9BXW7 (Q9BXW7 whole entry, looked up): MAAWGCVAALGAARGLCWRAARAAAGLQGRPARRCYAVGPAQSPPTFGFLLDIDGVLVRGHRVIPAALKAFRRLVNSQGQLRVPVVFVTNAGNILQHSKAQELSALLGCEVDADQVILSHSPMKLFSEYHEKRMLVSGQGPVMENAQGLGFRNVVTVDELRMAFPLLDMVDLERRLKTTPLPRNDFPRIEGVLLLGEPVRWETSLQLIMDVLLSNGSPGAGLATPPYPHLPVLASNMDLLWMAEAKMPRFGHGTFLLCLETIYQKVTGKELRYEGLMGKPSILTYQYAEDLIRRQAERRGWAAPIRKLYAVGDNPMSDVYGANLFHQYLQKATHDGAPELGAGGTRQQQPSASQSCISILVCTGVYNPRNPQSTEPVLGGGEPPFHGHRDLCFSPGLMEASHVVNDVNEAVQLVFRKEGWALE
inactive: [1] -0.015 | [2] -0.038 | [3] 0.012 | [4] 0.07 | [5] 0.022 | [6] -0.006 | [7] -0.027 | [8] -0.023 | [9] -0.05 | [10] 0.051 | [11] -0.027 | [12] 0.018 | [13] 0 | [14] 0.073 | [15] -0.042 | [16] 0.011 | [17] -0.023 | [18] -0.007 | [19] 0.024 | [20] -0.001

INTS5 (UniProt Q6P9B9)
Sequence of UniProt Q6P9B9 (Q6P9B9 whole entry, looked up): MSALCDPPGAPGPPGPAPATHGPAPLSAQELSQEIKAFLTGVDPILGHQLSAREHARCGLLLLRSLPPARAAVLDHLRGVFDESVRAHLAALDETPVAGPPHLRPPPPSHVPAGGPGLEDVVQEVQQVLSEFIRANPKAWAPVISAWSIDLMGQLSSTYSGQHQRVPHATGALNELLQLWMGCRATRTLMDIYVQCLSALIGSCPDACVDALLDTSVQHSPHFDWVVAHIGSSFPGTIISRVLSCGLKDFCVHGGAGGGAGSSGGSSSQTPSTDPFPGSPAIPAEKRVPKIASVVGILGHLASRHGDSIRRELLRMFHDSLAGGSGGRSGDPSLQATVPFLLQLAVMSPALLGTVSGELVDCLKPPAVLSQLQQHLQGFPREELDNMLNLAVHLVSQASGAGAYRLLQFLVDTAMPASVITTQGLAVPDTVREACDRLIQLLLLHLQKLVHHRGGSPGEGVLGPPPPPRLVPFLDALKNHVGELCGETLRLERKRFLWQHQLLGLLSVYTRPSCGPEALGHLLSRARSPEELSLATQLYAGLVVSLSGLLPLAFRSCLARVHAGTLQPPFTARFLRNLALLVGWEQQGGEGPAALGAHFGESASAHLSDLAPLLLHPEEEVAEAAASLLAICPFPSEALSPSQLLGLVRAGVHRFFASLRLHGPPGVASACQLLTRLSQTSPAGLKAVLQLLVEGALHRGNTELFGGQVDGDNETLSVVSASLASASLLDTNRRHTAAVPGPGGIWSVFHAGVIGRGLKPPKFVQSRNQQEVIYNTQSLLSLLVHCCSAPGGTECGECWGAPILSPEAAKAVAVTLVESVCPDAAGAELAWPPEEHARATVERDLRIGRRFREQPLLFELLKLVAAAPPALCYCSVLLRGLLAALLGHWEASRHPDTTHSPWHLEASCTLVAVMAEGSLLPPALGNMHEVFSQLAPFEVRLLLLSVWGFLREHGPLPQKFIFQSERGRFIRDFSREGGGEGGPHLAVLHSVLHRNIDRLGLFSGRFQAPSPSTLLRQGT
inactive: [1] 0.002 | [2] -0.061 | [3] -0.082 | [4] -0.04 | [5] 0.068 | [6] -0.072 | [7] -0.098 | [8] -0.001 | [9] 0.247 | [10] -0.015 | [11] 0.051 | [12] 0.056 | [13] 0.051 | [14] -0.038 | [15] -0.06 | [16] -0.013 | [17] 0.021 | [18] 0 | [19] 0.039 | [20] 0.003
